Source: PubChem BioAssay
KCNQ2 pot: enhances the rat KCNQ2 potassium channel. AID 2239. B-score at 10 µM. CHO-K1 KCNQ2, FluxOR thallium flux fluorescence; stronger effect = higher value. 0.54% of 310,000 active;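 active = fluorescence ratio B-score at least 3 SD of library B-scores, with initial fluorescence B-score within 3 of them, cut at about 5.3 in these data; same plate scores as AID 2156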;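 note: B-score of peak minus minimum over baseline fluorescence ratio after K+ and Tl+ stimulus; positive B-score means potentiation of KCNQ2 with more thallium influx and brighter signal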
KCNQ2 inh: KCNQ2 (rat) channel inhibition | 1.1% of 310,000 active | CHO-K1 KCNQ2, FluxOR thallium flux, 20 min; stronger effect = lower value | B-score at 10 µM;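 active = fluorescence ratio B-score at most minus 3 library SDs, with starting brightness B-score within 2 library SDs, cut at about -5.5 in these data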
KCNQ2 inh conf: rat KCNQ2 channel inhibition, confirmatory screen; shares compounds with KCNQ2 inh; KCNQ2-expressing cells, thallium flux; stronger effect = lower value; 57% of 1,000 active; activity change, negative = inhibition, % at 10 µM;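 note: 0% = vehicle wells and values are ratio percent relative to vehicle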
KCNQ1 spec: KCNQ2 inhibitor that also affects human KCNQ1 channel; 15% of 1,000 active; shares compounds with KCNQ2 inh; KCNQ1-expressing cells, FluxOR thallium flux fluorescence; stronger effect = lower value; activity change, negative = inhibition, % at 10 µM;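 active = activity change at least 3 SD of negative controls below their mean in both duplicate wells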;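 note: CHO cells stably transfected with KCNQ1 and depolarized by potassium stimulus; peak minus minimum fluorescence over baseline after thallium addition; 0% = vehicle negative control and -100% = blank without thallium stimulus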
Target sequence (P51787 whole entry, looked up): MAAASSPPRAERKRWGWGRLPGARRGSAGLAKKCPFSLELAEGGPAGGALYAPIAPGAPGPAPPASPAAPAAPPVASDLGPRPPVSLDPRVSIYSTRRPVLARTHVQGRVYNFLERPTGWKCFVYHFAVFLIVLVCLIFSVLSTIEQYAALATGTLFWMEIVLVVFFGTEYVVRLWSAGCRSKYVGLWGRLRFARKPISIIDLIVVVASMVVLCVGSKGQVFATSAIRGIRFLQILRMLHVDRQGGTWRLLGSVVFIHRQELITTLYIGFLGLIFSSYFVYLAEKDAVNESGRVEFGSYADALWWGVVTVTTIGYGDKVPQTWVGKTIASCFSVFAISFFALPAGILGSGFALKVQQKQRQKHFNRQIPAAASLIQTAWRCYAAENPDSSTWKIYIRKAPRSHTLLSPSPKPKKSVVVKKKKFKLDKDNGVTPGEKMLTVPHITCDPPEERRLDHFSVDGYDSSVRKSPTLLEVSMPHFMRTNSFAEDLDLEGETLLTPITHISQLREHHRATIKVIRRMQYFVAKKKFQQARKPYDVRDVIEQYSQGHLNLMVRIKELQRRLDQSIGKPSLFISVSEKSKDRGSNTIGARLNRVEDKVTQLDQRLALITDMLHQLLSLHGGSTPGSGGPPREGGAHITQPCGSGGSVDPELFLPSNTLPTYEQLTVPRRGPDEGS
CHO Tl ctr: activity in parental CHO cells lacking KCNQ2; shares compounds with KCNQ2 inh; thallium flux counter-screen; stronger effect = lower value; activity change, % at 10 µM; 14% of 1,000 active; AID 493029;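 note: 0% = vehicle negative controls with stimulus buffer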
KCNQ2 inh confirm: blocks rat KCNQ2 current in automated patch clamp; 49% of 550 active; shares compounds with KCNQ2 inh; calls only at 10 µM; KCNQ2-expressing cells; AID 588531
The depositor's hits bear a star; i = inactive; · = no result given; + = active, no number. An excerpt weighted towards active compounds, which were near 1.6% of everything screened. Unless noted, the rule behind the calls is not given here.

SMILES	KCNQ2 pot	KCNQ2 inh	KCNQ2 inh conf	KCNQ1 spec	CHO Tl ctr	others
COc1ccc(F)cc1S(=O)(=O)Nc1ccncc1	0.38	i	·	·	·
O=C(c1ccco1)N1CCCC(c2nc3c(nnn3Cc3cccc(Cl)c3)c(=O)[nH]2)C1 (centres undefined)	0.55	i	·	·	·
COc1cccc(Oc2ccc(C(F)(F)F)cc2NC(=O)C2=COCCO2)c1	-7.5	-7.5*	i	i	i
Cc1cccc(CCNC(=O)CCc2nnc(CCc3ccccc3)o2)n1	0.09	i	·	·	·
O=P(Cc1ccccc1)(c1ccccc1)c1ccccc1	·	i	·	·	·
Cc1ccc(NC(=O)c2ccccc2N(C)S(=O)(=O)c2ccccc2)c(C)c1	-8.4	-8.4*	-34%*	i	i	KCNQ2 inh confirm=+
COc1ccc(Cl)cc1NC(=O)C1CCN(C(=O)C2CC(=O)N(c3ccc(C)cc3)C2)CC1 (centres undefined)	·	i	·	·	·
O=C(NCc1ccccc1)c1noc2c1CCCC2	·	i	·	·	·
Clc1ccc(OCCOCCN2CCc3ccccc3C2)c(Cl)c1	·	i	·	·	·
O=C(/C=C/c1ccc(Cl)cc1)N(c1ccccn1)C1CCCCC1	-8.1	-8.1*	-44%*	-35%*	-34%*	KCNQ2 inh confirm=+
N#Cc1ccc(NC(=O)CN2C(=O)NC3(CCCC3)C2=O)cc1	·	i	·	·	·
CCN1CCN(C(=O)c2cccc(OC3CCN(S(C)(=O)=O)CC3)c2)[C@@H](C)C1=O	1.2	i	·	·	·
CCOC(=O)N1CCN(C(=O)c2cc(Cl)c(Cl)cc2C(=O)O)CC1	·	i	·	·	·
O=C(NC(=S)NC1CCCC1)c1ccccc1Br	1.9	i	·	·	·
CCN(CC)CCNC(=O)c1ccc(NC(=O)c2cn(-c3ccccc3)nc2-c2cccs2)cc1	-12	-12*	-42%*	-50%*	-37%*	KCNQ2 inh confirm=+
O=C(N/N=C/c1ccc(-c2ccc(Br)cc2)o1)c1ccc2c(c1)OCO2	·	i	·	·	·
COc1ccc(C(CNC(=O)c2cc(C)on2)N(C)C)cc1 (centres undefined)	·	i	·	·	·
COC(=O)[C@H](CC(C)C)NC(=O)NC1CCCc2ccccc21 (some centres undefined)	-7.5	-7.5*	-28%*	i	i	KCNQ2 inh confirm=+
CC1CCCN(C(=O)N2c3ccccc3Sc3ccccc32)C1 (centres undefined)	-6.9	-6.9*	-15%*	i	i	KCNQ2 inh confirm=i
COc1ccccc1CNC(=O)C(CC(C)C)NC(=O)C1CCC(C)CC1 (centres undefined)	-8.2	-8.2*	-28%*	i	i	KCNQ2 inh confirm=+
O=C(O)c1ccc(N2CCCS2(=O)=O)cc1	0.1	i	·	·	·
Cc1cc(C(c2ccc(C)o2)c2ccc(C)o2)c(O)c([N+](=O)[O-])c1	-8.9	-8.9*	i	i	i
CCC(C)N(C(=O)COC(=O)c1cc([N+](=O)[O-])ccc1N)C1CCS(=O)(=O)C1 (centres undefined)	·	i	·	·	·
CCN1CCc2nc3ccccc3c(C(=O)Nc3ccc(F)cc3)c2C1	-9.4	-9.4*	i	i	i
O=C(C1=C[C@@H](c2csc3ccccc23)C[C@@H](OCc2ccc(CO)cc2)O1)N1CCOCC1	·	i	·	·	·
SMILES	KCNQ2 pot	KCNQ2 inh	KCNQ2 inh conf	KCNQ1 spec	CHO Tl ctr	others
O=C(NC(=S)Nc1ccccc1)c1cccs1	4.3	i	·	·	·
C=CCn1c(=O)c(C(=O)Nc2ccccc2O)c(O)c2ccccc21	·	i	·	·	·
COc1cc2c(C(=O)N3CCN(c4ccccc4C)CC3)c(C)oc2cc1Br	-11	-11*	-22%*	i	i	KCNQ2 inh confirm=i
CCOC(=O)Cn1c(=N)n(Cc2ccccc2)c2ccccc21	1.5	i	·	·	·
O=C(Nc1cccc2ccccc12)c1nn(C23CC4CC(CC(C4)C2)C3)cc1[N+](=O)[O-]	-9.1	-9.1*	-29%*	i	i	KCNQ2 inh confirm=+
CCC(=O)c1ccc(OCC(O)CNCc2ccc(F)cc2)cc1 (centres undefined)	0.66	i	·	·	·
Cc1ccc(S(=O)(=O)/N=C(\Sc2ccccc2)c2ccccc2)cc1	·	i	·	·	·
CC(C)(C)N(Cc1ccccc1)C(=O)COC(=O)c1cccc([N+](=O)[O-])c1	-7	-7*	i	i	i
CCN(CC(=O)Nc1ccc(C)c(S(=O)(=O)N2CCOCC2)c1)Cc1ccccc1	0.08	i	·	·	·
Cn1c(=O)c(C(=O)NCCc2ccccc2)c(O)c2ccccc21	·	i	·	·	·
COc1ccc(C(=O)COC(=O)c2cnc(C)cn2)c(OC)c1	1.2	i	·	·	·
CCCCCCCC(=O)NNC(=O)Cc1ccccc1	0.67	i	·	·	·
CS(=O)(=O)c1[nH]nc(-c2ccccc2)c1C#N	0.54	i	·	·	·
Cc1nc([N+](=O)[O-])cn1CC(=O)c1ccc(F)cc1	0.29	i	·	·	·
CCn1nc(C(=O)Nc2ccc3nc(C)sc3c2)c2ccccc2c1=O	1.2	i	·	·	·
Cc1ccc(O)c(C(=O)c2cnc(/N=C(\N)N(C)C)nc2)c1	0.3	i	·	·	·
CSc1ccc(-c2sc(Nc3ccccc3)n[n+]2-c2ccccc2)cc1	·	i	·	·	·
O=C(CSc1nnc(-c2ccc(F)cc2)c2ccccc12)NCC1CCCO1 (centres undefined)	0.51	i	·	·	·
Cc1ccc(N(C)S(=O)(=O)c2cc(-c3cnc(C4CC4)o3)ccc2C)cc1	-7.2	-7.2*	-15%*	i	i	KCNQ2 inh confirm=i
CN(C)c1nnnn1Cc1ccccc1	·	i	·	·	·
Cc1ccccc1NC(=O)c1nn(C)c2c1CS(=O)(=O)c1ccccc1-2	0.01	i	·	·	·
COc1ccc(/C=N/n2c(N)nc(-c3ccccc3)c2-c2ccccc2)cc1	-7	-7*	i	i	i
CN(C)CCCC1Sc2ccccc2Sc2ccccc21 (centres undefined)	0.67	i	·	·	·
CC1=NN(C(N)=S)C(=O)C1N=Nc1cccc2ccccc12 (centres undefined)	·	i	·	·	·
CCOC(=O)N1CCc2c(sc3c2c(=O)n(Cc2ccccc2)c(=O)n3Cc2ccccc2F)C1	-12	-12*	i	i	i
SMILES	KCNQ2 pot	KCNQ2 inh	KCNQ2 inh conf	KCNQ1 spec	CHO Tl ctr	others
N#Cc1nc(Cc2ccccc2)oc1N1CCC(Cc2ccccc2)CC1	·	i	·	·	·
CC(Oc1cccc(Cl)c1)C(=O)Nc1ccccc1N1CCCCC1 (centres undefined)	-7.1	-7.1*	i	i	i
COc1cc(C)nc(NCc2ccccc2)n1	·	i	·	·	·
CCOC(=O)C1(P(=O)(c2ccc(Cl)cc2)c2ccc(Cl)cc2)CCC1	-7.2	-7.2*	-29%*	i	i	KCNQ2 inh confirm=+
O=C(C[n+]1ccccc1)N/N=C/c1ccccc1C(F)(F)F	0.44	i	·	·	·
C=C(C)c1cccc(C(C)(C)NC(=O)N(Cc2ccccc2)Cc2ccco2)c1	-8.7	-8.7*	-23%*	i	i	KCNQ2 inh confirm=i
COc1cccc(CN(C)C(=O)c2cc(COc3c(F)cccc3F)on2)c1	·	i	·	·	·
COc1ccc(NC(=O)C2CCCO2)c(OC)c1 (centres undefined)	·	i	·	·	·
C=CCSc1nc(N)c(C#N)c(-c2ccc(C)cc2)c1C#N	·	i	·	·	·
